Experimental data as given in PubChem BioAssay AID686978 (National Center for Advancing Translational Sciences (NCATS), 2013).
Hit rate of the full screen: of about 420,000 compounds, about 64,000 (15%) were called active. Roughly 27% stayed inconclusive and do not appear here. The call rests on the fitted dose curve; in most records, active means well fitted inhibition curve with a large enough effect; inconclusive means small, poorly fitted or top-dose-only effect; inactive means flat fitted curve, though single readings scatter. A selection follows. Entries that show only a call come without a potency.

Assay: qHTS for Inhibitors of human tyrosyl-DNA phosphodiesterase 1 (TDP1): qHTS in cells in absence of CPT; further: nearly all actives have a fitted effect of over 55% in size
Conditions: DT40 Tdp1-/- hTDP1 cells, no CPT, ATP luminescence, 48 h; activity change, negative = growth inhibition: at 46.2 µM (top of the series)
How it was run: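 Growth kinetics read by CellTiter-Glo luminescence after ≥48 hr at 37 °C. Cells: DT40 Tdp1-/- stably carrying human TDP1, 400 per well, compound exposure in the absence of CPT (DMSO vehicle).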
Potency means the concentration at half of the fitted maximal effect.

Compound	Potency
Cc1ccc(N2C(=O)CN=C2Nc2nc(C)cc(C)n2)cc1	inactive
O=C(COc1nsnc1N1CCOCC1)Nc1ccccc1Cl	inactive
COc1cc(/C=C/C2=CC(C)(C)NC(=S)N2)cc(OC)c1OC	inactive
CCNC(=S)NCC	inactive
CCC(C)N(C(=O)COC(=O)C1C(C(=O)OC)=C(C)NC(C)=C1C(=O)OC)C1CCS(=O)(=O)C1 (stereo not given)	inactive
COC(=O)COc1ccc2c(c1C)O/C(=C\c1ccco1)C2=O	inactive
CC(=O)N1CCC2(CCCN(c3ncccn3)C2)CC1	inactive
CNS(=O)(=O)c1cccc(C(=O)OCC(=O)N2c3ccccc3NC(=O)C2(C)C)c1	inactive
COc1ccccc1CNC(=O)c1ccc(N(C)S(=O)(=O)c2ccc(C)cc2)cc1	inactive
O=S(=O)(c1ccc(F)cc1)n1ccc(-c2cnc(-c3ccccc3)s2)n1	inactive
CCOC(=O)C1=C(C)N=c2s/c(=C\C(=O)OC)c(=O)n2C1c1ccc(OC)cc1 (stereo not given)	inactive
Cn1nnnc1SCC(=O)NNC(=O)c1ccc(Br)cc1	inactive
O=C(CSC1=Nc2ccccc2C2=NC(c3ccccc3)C(=O)N12)NCC1CCCO1 (stereo not given)	inactive
COc1ccc(C(=O)NCC(=O)N/N=C/c2ccc([N+](=O)[O-])o2)cc1OC	5.17 µM (active)
O=C1COc2ccc(S(=O)(=O)Nc3ccc(OC(F)(F)F)cc3)cc2N1	inactive
CC1(c2nnc(Cc3ccccc3)o2)CC(c2ccccc2F)=NO1 (stereo not given)	inactive
Cc1ccc(C(=O)NC(=S)Nc2ccccc2C)cc1	inactive
Cc1ccc(C(=O)Nc2ccc(OCc3cc(=O)n4c(C)csc4n3)cc2)cc1	inactive
CCCC(=O)N1CCC1(C)C(=O)NS(=O)(=O)c1ccc(Cl)cc1 (stereo not given)	inactive
CCN1C(=O)[C@H]2[C@@H](c3ccc(C(F)(F)F)cc3)N[C@]3(CCCN(Cc4ccc(Br)cc4)C3=O)[C@H]2C1=O	9.2 µM (active)
Cc1[nH]n(C)c(=O)c1C(=O)c1c(-c2c(Cl)cccc2Cl)noc1C	inactive
COc1ccc(C(=O)Nc2sc(C)c(C)c2CN2CCOCC2)cc1	23.1 µM (active)
C=CC[C@H](CC(=O)N(CCO)Cc1ccccc1)C(=O)N[C@@H](COC(=O)[C@@H](CC=C)Cc1ccc(F)cc1)Cc1ccccc1	20.6 µM (active)
C=CCn1c(-c2sc(-c3ccccc3)nc2C)n[nH]c1=S	23.1 µM (active)
O=S(=O)(Nc1cc(S(=O)(=O)N2CCOCC2)ccc1N1CCCC1)c1cccs1	inactive
COc1ccc(/C(C)=N\NC(=O)c2ccc(-c3ccccc3)cc2)c(F)c1	inactive
C[C@H](NC(=O)c1ccccc1Cl)C(=O)OCC(=O)N1CCN(c2ccccc2)CC1	inactive

Compound	Potency
O=c1c(=O)n(Cc2c(F)cccc2Cl)ccn1Cc1ccccc1	inactive
c1ccc2c(c1)nnn2-c1ccncc1	5.17 µM (active)
O=c1oc(-c2ccco2)nc2sc3c(c12)CCCCC3	inactive
CCOCCCNc1nc(-c2ccccc2)nc2ccccc12	14.6 µM (active)
c1ccc2nc(C3=NCCN3)cnc2c1	inactive
COc1cc(C(=O)OCc2ccc([N+](=O)[O-])cc2)cc(OC)c1OC	inactive
Cc1nc(-c2ccccc2)sc1C(=O)/C=C/c1ccccc1	18.4 µM (active)
CC(=O)Nc1ccc(NC(=O)[C@@H](NC(=O)c2cccc(C)c2)C(C)C)cc1	inactive
COc1cc(C(=O)N2CCN(C/C=C/c3ccccc3)CC2)cc(OC)c1C	29.1 µM (active)
O=C1NC(c2ccccc2)Oc2ccccc21 (stereo not given)	inactive
CC(C)Cn1c(=O)c2ccccc2n2c(CCC(=O)N3CCN(c4cccc(Cl)c4)CC3)nnc12	7.31 µM (active)
O=C(COC(=O)c1cnc(Cl)c(Cl)c1)NCc1ccco1	inactive
CCOc1cccc2cc(C(=O)OCC(=O)Nc3c(C)cccc3CC)c(=O)oc12	inactive
O=C(/C=C/c1ccccc1Cl)Nc1ccc(S(=O)(=O)Nc2ncccn2)cc1	inactive
Cc1ccc(F)c(S(=O)(=O)NC(=O)C2(C)CCN2C(=O)CCc2cccs2)c1 (stereo not given)	inactive
COc1cccc(-c2nc(CS(=O)(=O)CC(=O)N3CCN(c4cc(C)ccc4C)CC3)c(C)o2)c1	3.66 µM (active)
O=C(CN1CCOC1=O)N1CCCC(Nc2ccc(F)c(F)c2)C1 (stereo not given)	inactive
CCOc1ccc(NC(=O)CCS(=O)(=O)c2cccc3nsnc23)cc1	inactive
COc1cc(C(=O)N2CCN(C)CC2)cc(OC)c1OC	inactive
CC(C)(C)OC(=O)N(Cc1ccccc1)Cc1ccc(OCc2cccc(NC(=O)c3ccccc3)c2)cc1	18.4 µM (active)
COc1cc(OC)nc(N/N=C(\c2ccccc2)c2ccncc2)n1	inactive
COC(=O)C1=C(O)/C(=C/c2ccc(OCC(=O)Nc3ccccc3)cc2)N=C1C	inactive
NC(N)=NCCCc1cn(CC(=O)N2CCNCC2)nn1	inactive
CC(C)(C)c1ccc(C(=O)C[N+]2(C)CCCc3ccccc32)cc1 (stereo not given)	1.58 µM (active)
CCCCOc1ccc(C(=O)Nc2cccc(-c3nc4ccccc4o3)c2C)cc1	inactive
COc1cc(C)nc(N2CCCC(C(=O)NCC(C)C)C2)n1 (stereo not given)	inactive
COc1ccc(CC(=O)OC(C)C(=O)Nc2ccc(S(N)(=O)=O)cc2)cc1 (stereo not given)	inactive

Compound	Potency
O=S(=O)(Nc1ccccc1N1CCOCC1)c1ccc(Cl)s1	inactive
N/C(=N\OC(=O)c1ccc2c(c1)OCO2)c1ccc(Br)cc1	inactive
CC(=O)OCC(=O)C1(O)CCC2C3CC(C)C4=CC(=O)CCC4(C)C3C(O)CC21C (stereo not given)	inactive
CCCc1nnc(NC(=O)CN2C(=O)c3ccccc3S2(=O)=O)s1	inactive
CCCc1cc(=O)n2[nH]c(SCc3ccccc3)nc2n1	inactive
COc1cc2nnn(-c3ccncc3)c2cc1OC	inactive
CCOc1ccccc1N(CC(=O)NC1CCCCC1)C(=O)CCCC(=O)Nc1ccccn1	inactive
O=C(O)c1ccc(S(=O)(=O)N2CCOCC2)o1	inactive
Cc1cc(NC(=O)c2cc3ccccc3o2)no1	inactive
O=C1CC(C(=O)O)NC(=S)N1 (stereo not given)	inactive
Cc1cc(Cl)c(S(=O)(=O)NCCC(=O)O)cc1OCC(N)=O	inactive
CC(=O)c1c(C)[nH]c(C(=O)CN2C(=O)NC(C)(C)C2=O)c1C	inactive
CCOCCOCCC(C(=O)O)P(=O)(c1ccccc1)c1ccccc1 (stereo not given)	inactive
CCNC(=S)Nc1ccc(OC(F)(F)F)cc1	inactive
Cc1nc(N2CCOCC2)c2c(C(=O)NCc3cccc(Cl)c3)c(C)oc2n1	inactive
COc1ccc(N=C2C=CC(=O)O2)cc1	4.61 µM (active)
Cc1ccc(Cn2c(SCC(=O)N/N=C/c3ccccc3OCC(=O)O)nc3ccccc32)cc1	inactive
Cc1cccc(COc2ccccc2/C=N/Nc2ccc([N+](=O)[O-])cc2)c1	20.6 µM (active)
COc1ccc(OC)c(C(O)c2nc3ccccc3n2C)c1 (stereo not given)	inactive
COc1ccc(NC(=O)CNC(=O)Cn2ccc3ccccc3c2=O)c(OC)c1	inactive
C=CCNC(=O)/C(=C\c1cccc([N+](=O)[O-])c1)NC(=O)c1ccccc1	inactive
CCOc1ccc(NC(=O)C2CC(=O)N=C(N)S2)cc1 (stereo not given)	inactive
CCOc1ccc(C(=O)NCCCN2CCCC2=O)cc1	inactive
Cc1nn(CC(=O)NCCc2ccccc2)c(=O)c2cc3occc3n12	inactive
O=C(NCC1CCCO1)/C(=C/c1ccc(Cl)cc1)NC(=O)c1ccccc1 (stereo not given)	inactive
Cc1cccc2cc3c(N)c(C(=O)N4CCCc5ccccc54)sc3nc12	2.59 µM (active)
Cc1nc2ccc(N)nc2nc1C	inactive

Compound	Potency
CN(CCOc1ccccc1)Cc1nc2cc(Cl)ccc2c(=O)[nH]1	inactive
CC(=O)c1ccc(NC(=O)C(C)OC(=O)c2ccc(NS(=O)(=O)c3ccc4[nH]c(=O)[nH]c4c3)cc2)cc1 (stereo not given)	inactive
COc1ccccc1OCCC(=O)OCC(=O)NC(=O)NC(C)(C)C	inactive
COc1ccc(C2C(C#N)=C(N)N(c3ncn[nH]3)C3=C2C(=O)CCC3)cc1 (stereo not given)	inactive
CCOC(=O)c1c(NC(=O)c2ccc(S(=O)(=O)N3CCCC(C)C3)cc2)sc2c1CCN(C(C)C)C2 (stereo not given)	10.3 µM (active)
COc1ccc(S(=O)(=O)N2CCC(C(=O)NCc3ccco3)CC2)cc1C	inactive
CCN(CC)c1ccc2oc(=O)c(C)nc2c1	5.8 µM (active)
CN(C)S(=O)(=O)c1ccc(N2CCCC2=O)c([N+](=O)[O-])c1	inactive
O=c1c2ccccc2nc2n1C(CSc1ccc(Cl)cc1)CN2 (stereo not given)	inactive
Cc1ccc(Nc2nc(N)nc(CN3CCN(Cc4ccccc4)CC3)n2)cc1Cl	16.4 µM (active)
COC(=O)c1ccc2nc(-c3ccc(OC)c(OC)c3)c(Cc3ccccc3)n2c1	20.6 µM (active)
O=C(NN1C(=O)C2C(C1=O)C1C=CC2C12CC2)c1ccccc1Cl (stereo not given)	inactive
CC(=O)OC(C(=O)NC1CCCCC1)c1ccccc1 (stereo not given)	inactive
CC(C)COC(=O)c1ccc(NC(=O)C2C3C=CC(C3)C2C(=O)O)cc1 (stereo not given)	inactive
Cc1c(Cl)cccc1NC(=O)CCC(=O)N/N=C/c1ccco1	inactive
CC(C)C(C(=O)NCc1ccco1)N(CC1CCCO1)C(=O)CNS(=O)(=O)c1ccc(F)cc1 (stereo not given)	inactive
O=C(O)Cc1ccc(NC(=O)C2CCCCC2C(=O)O)cc1 (stereo not given)	inactive
NC(=O)N1CCc2ccccc21	inactive
CCCn1c(N)c(N(CCOC)C(=O)C2CCCC2)c(=O)[nH]c1=O	inactive
O=[N+]([O-])c1ccc(N2CCN(S(=O)(=O)c3ccccc3)CC2)cc1N1CCc2ccccc2C1	inactive
CCOc1cnc(C(=O)NNC(=O)c2ccccc2Br)o1	inactive
Nc1cc(N)nc(SCc2cccc(F)c2)n1	inactive
O=C(NCc1cccc(Cl)c1)C1=CC=CN2CCS(=O)(=O)N=C12	inactive
CCOc1[nH]n(-c2ccc(Cl)cc2)c(=O)c1C=Nc1ccc(O)cc1	5.17 µM (active)
